Article PMC7862700, “An all-to-all approach to the identification of sequence-specific readers for epigenetic DNA modifications on cytosine”

Key:
Experiment in all cases: DAPPL (digital affinity profiling via proximity ligation, sequencing); 10 mM Tris-HCl pH 7.5, 50 mM NaCl, 1 mM DTT, 4% glycerol, room temperature, 30 min; GST-TFs on glutathione beads, 16-mer random dsDNA library, 0.1% formaldehyde crosslink after washing; high values mean tight binding
FEV = target: T1, FEV (Homo sapiens, UniProt Q99581 1-238); conditions: protein: recombinant; tags: N-terminal GST; dsDNA, one strand shown
T1 sequence: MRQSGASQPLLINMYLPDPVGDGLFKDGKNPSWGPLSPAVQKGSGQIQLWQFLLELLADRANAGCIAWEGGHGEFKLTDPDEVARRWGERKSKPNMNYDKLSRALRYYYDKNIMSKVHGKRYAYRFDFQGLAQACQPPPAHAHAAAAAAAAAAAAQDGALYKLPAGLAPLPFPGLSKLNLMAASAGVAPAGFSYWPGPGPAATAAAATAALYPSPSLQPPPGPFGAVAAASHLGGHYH
Outline: (§1)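 Binding signal is given per hexamer as its read frequency for a factor divided by its frequency in the tag-only sample. GST-fused human transcription factors were expressed in yeast, captured on glutathione beads, barcoded with DNA and pooled with that sample, then incubated with 200 nmole of a 16-mer random double-stranded DNA library in Tris/NaCl/DTT/glycerol buffer for 30 min at room temperature. The pools were then washed, crosslinked, proximity-ligated, amplified by PCR and sequenced on an Illumina NextSeq500.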

ETV5 = ETV5 (Homo sapiens, UniProt P41161 1-510); conditions: protein: recombinant; tags: N-terminal GST; dsDNA, one strand shown
Chain of ETV5 (P41161 whole entry): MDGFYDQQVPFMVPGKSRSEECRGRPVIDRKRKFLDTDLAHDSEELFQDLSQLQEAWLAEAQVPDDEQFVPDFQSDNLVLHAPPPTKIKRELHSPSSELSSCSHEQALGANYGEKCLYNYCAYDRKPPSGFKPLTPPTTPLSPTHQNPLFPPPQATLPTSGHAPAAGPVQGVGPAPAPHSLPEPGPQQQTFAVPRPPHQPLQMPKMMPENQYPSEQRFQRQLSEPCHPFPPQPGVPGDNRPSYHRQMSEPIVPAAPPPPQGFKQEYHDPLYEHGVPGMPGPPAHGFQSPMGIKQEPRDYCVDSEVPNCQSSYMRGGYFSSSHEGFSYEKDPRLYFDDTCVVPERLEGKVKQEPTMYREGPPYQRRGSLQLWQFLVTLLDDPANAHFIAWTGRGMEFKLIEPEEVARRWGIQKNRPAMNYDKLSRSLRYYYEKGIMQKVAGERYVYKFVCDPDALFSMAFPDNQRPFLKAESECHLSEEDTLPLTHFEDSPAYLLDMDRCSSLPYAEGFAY
Outline: as §1

HSF1 = HSF1 (Homo sapiens, UniProt Q00613 1-529); conditions: protein: recombinant; tags: N-terminal GST; chain copies: 3; dsDNA, one strand shown
Chain of HSF1 (Q00613 whole entry): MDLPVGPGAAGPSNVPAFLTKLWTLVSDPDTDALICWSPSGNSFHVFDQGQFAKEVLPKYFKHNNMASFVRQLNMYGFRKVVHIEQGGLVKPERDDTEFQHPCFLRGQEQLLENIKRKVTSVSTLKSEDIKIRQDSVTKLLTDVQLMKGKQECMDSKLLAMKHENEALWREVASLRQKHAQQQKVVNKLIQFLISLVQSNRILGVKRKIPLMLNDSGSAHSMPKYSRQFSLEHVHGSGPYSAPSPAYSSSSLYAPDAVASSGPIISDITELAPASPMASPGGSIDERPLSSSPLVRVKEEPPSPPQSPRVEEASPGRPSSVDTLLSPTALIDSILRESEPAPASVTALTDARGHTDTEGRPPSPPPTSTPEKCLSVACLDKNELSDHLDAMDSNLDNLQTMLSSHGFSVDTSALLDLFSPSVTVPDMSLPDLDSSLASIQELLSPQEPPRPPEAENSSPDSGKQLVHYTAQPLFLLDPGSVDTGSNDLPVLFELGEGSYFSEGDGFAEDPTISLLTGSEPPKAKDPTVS
Outline: as §1

SPIC = target: T2, SPIC (Homo sapiens, UniProt Q8N5J4 1-248); conditions: protein: recombinant; tags: N-terminal GST; dsDNA, one strand shown
T2 sequence: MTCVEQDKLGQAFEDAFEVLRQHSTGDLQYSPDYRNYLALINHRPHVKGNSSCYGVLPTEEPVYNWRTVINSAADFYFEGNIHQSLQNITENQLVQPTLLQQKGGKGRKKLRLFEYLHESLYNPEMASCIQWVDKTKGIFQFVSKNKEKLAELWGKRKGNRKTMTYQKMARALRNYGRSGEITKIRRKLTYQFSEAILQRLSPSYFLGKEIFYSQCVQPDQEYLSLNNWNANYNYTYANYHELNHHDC
Outline: as §1

ELF4 = ELF4 (Homo sapiens, UniProt Q99607 1-663); conditions: protein: recombinant; tags: N-terminal GST; dsDNA, one strand shown
Chain of ELF4 (Q99607 whole entry): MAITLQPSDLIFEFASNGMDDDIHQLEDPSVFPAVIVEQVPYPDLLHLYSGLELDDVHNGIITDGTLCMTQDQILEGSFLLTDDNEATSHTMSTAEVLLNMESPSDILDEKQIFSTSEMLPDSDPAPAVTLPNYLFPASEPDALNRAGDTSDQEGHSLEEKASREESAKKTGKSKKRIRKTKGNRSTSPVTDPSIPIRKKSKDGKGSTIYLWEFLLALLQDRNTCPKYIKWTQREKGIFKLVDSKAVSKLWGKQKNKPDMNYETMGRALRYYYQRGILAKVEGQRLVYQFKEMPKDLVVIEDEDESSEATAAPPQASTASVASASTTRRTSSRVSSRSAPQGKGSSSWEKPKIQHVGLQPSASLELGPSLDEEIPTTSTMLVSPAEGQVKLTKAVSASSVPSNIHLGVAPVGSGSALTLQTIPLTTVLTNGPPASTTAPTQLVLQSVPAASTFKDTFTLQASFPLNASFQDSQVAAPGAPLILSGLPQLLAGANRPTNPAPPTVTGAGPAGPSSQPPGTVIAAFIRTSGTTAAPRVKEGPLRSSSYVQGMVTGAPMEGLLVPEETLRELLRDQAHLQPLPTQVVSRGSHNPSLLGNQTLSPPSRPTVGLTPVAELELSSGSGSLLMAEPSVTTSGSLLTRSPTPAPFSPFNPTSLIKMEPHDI
Outline: as §1

ELK4 = target: T3, ELK4 (Homo sapiens, UniProt P28324-2 1-405); conditions: protein: recombinant; tags: N-terminal GST; dsDNA, one strand shown
T3 sequence: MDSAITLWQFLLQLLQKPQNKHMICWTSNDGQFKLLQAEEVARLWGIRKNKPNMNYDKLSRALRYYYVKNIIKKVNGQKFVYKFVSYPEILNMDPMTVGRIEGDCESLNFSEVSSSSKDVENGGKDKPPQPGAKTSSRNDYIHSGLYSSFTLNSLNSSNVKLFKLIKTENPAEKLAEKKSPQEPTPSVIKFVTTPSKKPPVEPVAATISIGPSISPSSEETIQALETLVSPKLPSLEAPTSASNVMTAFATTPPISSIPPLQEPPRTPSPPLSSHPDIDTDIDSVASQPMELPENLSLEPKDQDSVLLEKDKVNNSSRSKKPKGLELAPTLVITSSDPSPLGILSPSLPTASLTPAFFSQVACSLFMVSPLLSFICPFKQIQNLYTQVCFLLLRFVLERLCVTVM
Outline: as §1

ETV2 = target: T4, ETV2 (Homo sapiens, UniProt O00321 1-342); conditions: protein: recombinant; tags: N-terminal GST; dsDNA, one strand shown
T4 sequence: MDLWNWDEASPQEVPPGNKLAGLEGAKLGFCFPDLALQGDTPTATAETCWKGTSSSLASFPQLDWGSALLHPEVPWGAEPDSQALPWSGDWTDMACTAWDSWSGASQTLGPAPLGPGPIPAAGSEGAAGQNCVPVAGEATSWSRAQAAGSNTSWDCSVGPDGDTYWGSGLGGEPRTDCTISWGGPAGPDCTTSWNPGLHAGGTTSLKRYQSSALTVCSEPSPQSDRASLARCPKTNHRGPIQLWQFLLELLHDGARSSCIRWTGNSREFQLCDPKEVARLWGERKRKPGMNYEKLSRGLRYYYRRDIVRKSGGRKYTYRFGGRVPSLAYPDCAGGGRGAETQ
Outline: as §1

ELF3 = target: T5, ELF3 (Homo sapiens, UniProt P78545 1-371); conditions: protein: recombinant; tags: N-terminal GST; dsDNA, one strand shown
T5 sequence: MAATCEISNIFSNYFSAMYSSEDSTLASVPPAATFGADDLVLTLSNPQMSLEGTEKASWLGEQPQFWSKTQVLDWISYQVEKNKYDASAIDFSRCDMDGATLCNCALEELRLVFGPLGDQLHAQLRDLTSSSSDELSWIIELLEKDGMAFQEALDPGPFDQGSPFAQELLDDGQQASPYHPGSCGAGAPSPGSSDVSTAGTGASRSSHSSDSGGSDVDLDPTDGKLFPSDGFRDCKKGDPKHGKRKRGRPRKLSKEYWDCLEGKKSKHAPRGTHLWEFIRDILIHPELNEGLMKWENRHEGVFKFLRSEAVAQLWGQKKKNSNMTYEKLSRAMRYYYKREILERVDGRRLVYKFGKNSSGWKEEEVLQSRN
Outline: as §1

CRX = CRX (Homo sapiens, UniProt O43186 1-299); conditions: protein: recombinant; tags: N-terminal GST; dsDNA, one strand shown
Chain of CRX (O43186 whole entry): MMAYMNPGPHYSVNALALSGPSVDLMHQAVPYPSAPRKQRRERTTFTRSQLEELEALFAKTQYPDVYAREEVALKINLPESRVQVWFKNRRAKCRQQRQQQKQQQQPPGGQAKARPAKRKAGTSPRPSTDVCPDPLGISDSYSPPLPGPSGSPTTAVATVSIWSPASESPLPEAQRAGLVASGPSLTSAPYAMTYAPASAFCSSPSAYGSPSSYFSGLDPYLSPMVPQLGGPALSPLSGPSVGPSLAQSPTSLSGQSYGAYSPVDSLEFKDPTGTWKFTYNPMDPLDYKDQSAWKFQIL
Outline: as §1

ETV1 = ETV1 (Homo sapiens, UniProt P50549 1-477); conditions: protein: recombinant; tags: N-terminal GST; dsDNA, one strand shown
Chain of ETV1 (P50549 whole entry): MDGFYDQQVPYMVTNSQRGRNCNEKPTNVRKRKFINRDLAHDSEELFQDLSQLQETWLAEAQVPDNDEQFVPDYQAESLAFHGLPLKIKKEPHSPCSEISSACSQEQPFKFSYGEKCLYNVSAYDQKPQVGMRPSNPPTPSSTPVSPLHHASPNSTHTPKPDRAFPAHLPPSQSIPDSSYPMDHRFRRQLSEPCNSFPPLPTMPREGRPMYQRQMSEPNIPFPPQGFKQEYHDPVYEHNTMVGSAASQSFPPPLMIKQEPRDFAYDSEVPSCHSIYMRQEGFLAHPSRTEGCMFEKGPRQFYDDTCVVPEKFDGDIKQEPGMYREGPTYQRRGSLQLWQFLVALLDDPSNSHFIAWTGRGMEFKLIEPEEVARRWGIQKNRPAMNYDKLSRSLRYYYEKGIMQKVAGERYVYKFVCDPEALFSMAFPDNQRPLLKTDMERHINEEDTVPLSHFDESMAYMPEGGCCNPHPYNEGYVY
Outline: as §1

ERF = target: T6, ERF (Homo sapiens, UniProt P50548 1-548); conditions: protein: recombinant; tags: N-terminal GST; dsDNA, one strand shown
T6 sequence: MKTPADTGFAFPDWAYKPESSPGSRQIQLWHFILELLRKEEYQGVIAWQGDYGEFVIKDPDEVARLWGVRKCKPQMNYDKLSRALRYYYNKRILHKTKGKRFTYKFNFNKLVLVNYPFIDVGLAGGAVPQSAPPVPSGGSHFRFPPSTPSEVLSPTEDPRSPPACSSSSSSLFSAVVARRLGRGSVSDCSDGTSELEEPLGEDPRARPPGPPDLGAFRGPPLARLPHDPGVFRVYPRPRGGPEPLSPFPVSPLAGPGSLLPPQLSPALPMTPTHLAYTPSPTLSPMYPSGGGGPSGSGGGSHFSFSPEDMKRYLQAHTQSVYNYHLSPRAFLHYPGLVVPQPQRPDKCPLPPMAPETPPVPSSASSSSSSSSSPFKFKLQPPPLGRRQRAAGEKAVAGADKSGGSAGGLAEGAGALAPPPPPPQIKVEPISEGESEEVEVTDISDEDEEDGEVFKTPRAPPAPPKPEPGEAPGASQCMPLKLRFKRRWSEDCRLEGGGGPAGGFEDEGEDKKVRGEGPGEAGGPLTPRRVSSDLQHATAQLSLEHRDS
Outline: as §1

ETV3L = target: T7, ETV3L (Homo sapiens, UniProt Q6ZN32 1-361); conditions: protein: recombinant; tags: N-terminal GST; dsDNA, one strand shown
T7 sequence: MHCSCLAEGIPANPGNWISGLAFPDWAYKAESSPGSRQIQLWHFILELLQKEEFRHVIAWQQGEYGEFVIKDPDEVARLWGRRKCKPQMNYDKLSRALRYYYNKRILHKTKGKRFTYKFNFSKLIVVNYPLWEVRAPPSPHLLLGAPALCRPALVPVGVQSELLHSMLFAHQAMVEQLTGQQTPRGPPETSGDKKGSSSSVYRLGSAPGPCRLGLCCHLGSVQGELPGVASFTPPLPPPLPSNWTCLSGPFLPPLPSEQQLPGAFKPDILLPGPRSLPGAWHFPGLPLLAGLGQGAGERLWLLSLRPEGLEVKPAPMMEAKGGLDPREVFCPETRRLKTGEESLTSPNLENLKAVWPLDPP
Outline: as §1

ETS2 = target: T8, ETS2 (Homo sapiens, UniProt P15036 1-469); conditions: protein: recombinant; tags: N-terminal GST; dsDNA, one strand shown
T8 sequence: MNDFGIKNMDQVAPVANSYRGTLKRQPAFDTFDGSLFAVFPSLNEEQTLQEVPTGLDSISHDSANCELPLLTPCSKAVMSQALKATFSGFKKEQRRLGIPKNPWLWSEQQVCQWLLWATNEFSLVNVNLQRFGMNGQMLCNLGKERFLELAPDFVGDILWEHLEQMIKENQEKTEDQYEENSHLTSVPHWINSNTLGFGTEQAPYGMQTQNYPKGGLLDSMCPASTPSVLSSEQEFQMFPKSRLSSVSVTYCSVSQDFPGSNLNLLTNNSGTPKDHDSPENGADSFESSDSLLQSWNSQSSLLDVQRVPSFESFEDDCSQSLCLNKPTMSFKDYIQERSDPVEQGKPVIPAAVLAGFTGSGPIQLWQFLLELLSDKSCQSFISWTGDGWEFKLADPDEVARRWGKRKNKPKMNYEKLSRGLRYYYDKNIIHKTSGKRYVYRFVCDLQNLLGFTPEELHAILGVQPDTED
Outline: as §1

SPDEF = target: T9, SPDEF (Homo sapiens, UniProt O95238 1-335); conditions: protein: recombinant; tags: N-terminal GST; dsDNA, one strand shown
T9 sequence: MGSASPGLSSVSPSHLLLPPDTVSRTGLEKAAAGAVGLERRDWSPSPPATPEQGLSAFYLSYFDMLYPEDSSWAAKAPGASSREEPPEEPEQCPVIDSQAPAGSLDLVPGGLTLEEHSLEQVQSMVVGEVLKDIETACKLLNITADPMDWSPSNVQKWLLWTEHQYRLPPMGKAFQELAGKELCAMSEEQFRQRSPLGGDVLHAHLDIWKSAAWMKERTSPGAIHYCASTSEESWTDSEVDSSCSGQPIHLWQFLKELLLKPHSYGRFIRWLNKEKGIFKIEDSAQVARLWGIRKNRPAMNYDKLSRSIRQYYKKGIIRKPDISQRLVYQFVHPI
Outline: as §1

ETV7 = target: T10, ETV7 (Homo sapiens, UniProt Q9Y603 1-341); conditions: protein: recombinant; tags: N-terminal GST; dsDNA, one strand shown
T10 sequence: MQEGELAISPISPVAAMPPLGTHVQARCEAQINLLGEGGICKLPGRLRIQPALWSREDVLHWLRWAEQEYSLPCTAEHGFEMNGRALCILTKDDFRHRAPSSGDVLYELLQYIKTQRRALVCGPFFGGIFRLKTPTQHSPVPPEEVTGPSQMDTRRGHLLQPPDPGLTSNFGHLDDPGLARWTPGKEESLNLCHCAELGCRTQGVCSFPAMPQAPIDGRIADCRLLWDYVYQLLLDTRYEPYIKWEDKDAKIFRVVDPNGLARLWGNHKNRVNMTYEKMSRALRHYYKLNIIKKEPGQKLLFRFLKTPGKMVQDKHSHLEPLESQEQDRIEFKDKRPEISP
Outline: as §1

ELF5 = target: T11, ELF5 (Homo sapiens, UniProt Q9UKW6-2 1-255); conditions: protein: recombinant; tags: N-terminal GST; dsDNA, one strand shown
T11 sequence: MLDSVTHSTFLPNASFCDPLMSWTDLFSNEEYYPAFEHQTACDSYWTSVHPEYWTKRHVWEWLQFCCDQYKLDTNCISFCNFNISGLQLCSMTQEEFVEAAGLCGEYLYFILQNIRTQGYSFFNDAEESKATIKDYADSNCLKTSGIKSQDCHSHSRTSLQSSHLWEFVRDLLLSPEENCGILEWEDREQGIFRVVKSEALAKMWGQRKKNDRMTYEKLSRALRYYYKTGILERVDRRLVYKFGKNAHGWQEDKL
Outline: as §1

ETV3 = target: T12, ETV3 (Homo sapiens, UniProt P41162-2 1-143); conditions: protein: recombinant; tags: N-terminal GST; dsDNA, one strand shown
T12 sequence: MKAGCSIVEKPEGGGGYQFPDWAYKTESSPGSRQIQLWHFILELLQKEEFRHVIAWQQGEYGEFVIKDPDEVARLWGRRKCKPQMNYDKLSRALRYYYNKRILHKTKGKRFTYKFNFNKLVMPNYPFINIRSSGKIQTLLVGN
Outline: as §1

ETV6 = ETV6 (Homo sapiens, UniProt P41212 1-452); conditions: protein: recombinant; tags: N-terminal GST; dsDNA, one strand shown
Chain of ETV6 (P41212 whole entry): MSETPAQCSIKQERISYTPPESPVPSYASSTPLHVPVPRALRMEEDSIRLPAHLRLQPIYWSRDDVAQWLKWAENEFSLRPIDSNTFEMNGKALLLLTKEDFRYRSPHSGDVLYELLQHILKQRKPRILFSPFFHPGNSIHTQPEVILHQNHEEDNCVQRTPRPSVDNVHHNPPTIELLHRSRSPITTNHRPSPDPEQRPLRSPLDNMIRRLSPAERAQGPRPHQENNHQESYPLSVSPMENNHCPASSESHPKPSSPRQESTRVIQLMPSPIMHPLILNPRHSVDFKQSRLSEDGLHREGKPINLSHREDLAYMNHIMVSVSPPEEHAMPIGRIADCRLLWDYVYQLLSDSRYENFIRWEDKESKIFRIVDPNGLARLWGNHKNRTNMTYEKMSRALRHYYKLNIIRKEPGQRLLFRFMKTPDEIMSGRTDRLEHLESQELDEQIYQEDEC
Outline: as §1

**Q.** With CTGTAC as the sequence, how does the binding signal (FEV) read?
**A.** 1.44 fold enrichment (6-mer frequency, TF over GST control)

**Q.** And the binding signal (ETV5)?
**A.** 1.34 fold enrichment (6-mer frequency, TF over GST control)

**Q.** And the binding signal (HSF1)?
**A.** 1.02 fold enrichment (6-mer frequency, TF over GST control)

**Q.** What about the binding signal (SPIC) of the same sequence?
**A.** 1.41 fold enrichment (6-mer frequency, TF over GST control)

**Q.** And the binding signal (ELF4)?
**A.** 1.33 fold enrichment (6-mer frequency, TF over GST control)

**Q.** And the binding signal (ELK4)?
**A.** 1.43 fold enrichment (6-mer frequency, TF over GST control)

**Q.** And the binding signal (ETV2)?
**A.** 1.39 fold enrichment (6-mer frequency, TF over GST control)

**Q.** And the binding signal (ELF3)?
**A.** 1.26 fold enrichment (6-mer frequency, TF over GST control)

**Q.** And the binding signal (CRX)?
**A.** 1.06 fold enrichment (6-mer frequency, TF over GST control)

**Q.** And the binding signal (ETV1)?
**A.** 1.42 fold enrichment (6-mer frequency, TF over GST control)

**Q.** And the binding signal (ERF)?
**A.** 1.18 fold enrichment (6-mer frequency, TF over GST control)

**Q.** And the binding signal (ETV3L)?
**A.** 1.35 fold enrichment (6-mer frequency, TF over GST control)

**Q.** And the binding signal (ETS2)?
**A.** 1.33 fold enrichment (6-mer frequency, TF over GST control)

**Q.** What about the binding signal (SPDEF) of the same sequence?
**A.** 1.57 fold enrichment (6-mer frequency, TF over GST control)

**Q.** What about the binding signal (ETV7) of the same sequence?
**A.** 1.22 fold enrichment (6-mer frequency, TF over GST control)

**Q.** What about the binding signal (ELF5) of the same sequence?
**A.** 1.36 fold enrichment (6-mer frequency, TF over GST control)

**Q.** And the binding signal (ETV3)?
**A.** 1.31 fold enrichment (6-mer frequency, TF over GST control)

**Q.** What about the binding signal (ETV6) of the same sequence?
**A.** 1.3 fold enrichment (6-mer frequency, TF over GST control)
